Source: PubChem BioAssay (National Center for Advancing Translational Sciences (NCATS))
The list is not random: actives were taken first. Their share in the collection is about 3.6%.
PLK1 PBD inh – qHTS for Inhibitors of PLK1-PDB (polo-like kinase 1 - polo-box domain): Primary Screen. Potency, µM, without a hit: max response, negative = inhibition, actives largely listed as inhibitors. AID 720504, 2013. Plk1 PBD binding of FITC phosphopeptide, fluorescence polarization. actives 2.8% (n = 360,000). Serine/threonine-protein kinase PLK1 (Homo sapiens), P53350; note: potency is the fitted concentration of half-maximal effect; series mostly up to about 57 µM; % is set by controls: 0 for no effect and ±100 for the full control effect; nearly all actives have a fitted effect of over 65% in size
Rango complex inh – qHTS Assay for Inhibitors of Rango (Ran-regulated importin-beta cargo) - Importin beta complex formation | Rango CFP/YFP FRET sensor + importin beta, 45 min | actives 0.031% (n = 340,000) | Potency, µM (series often up to 92.2 µM), inactives show at the highest dose inhibition of complex formation | Importin subunit beta-1 (Homo sapiens), Q14974; calls by dose curve;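 note: potency is the fitted concentration of half-maximal effect; 0% = DMSO wells and 100% = buffer wells lacking importin beta; nearly all actives have a fitted effect of over 15% in size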
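FRET biosensor (snurportin 1 IBB flanked by EYFP and cerulean), 50 nM, with compound 5 min, then 0.125 microM importin beta in PBS, 1 mM DTT, 0.02% Tween-20, 0.1% BSA. CFP/YFP ratio read after 45 min at room temperature; pre-read flags interference.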
PI5P4K alpha inh – qHTS for Inhibitors of phosphatidylinositol 5-phosphate 4-kinase (PI5P4K); max response, %; actives 1.2% (n = 330,000); AID 652105, 2013; PI5P4Kalpha enzyme, ADP-Glo luminescence, 60 min; hits give low values; active = max response of -50% or lower; inconclusive = between -30% and -50%; inactive = -30% or higher; note: value at the top dose of about 77 µM; % is set by controls: 0 for no effect and ±100 for the full control effect
Target sequence (P48426 whole entry, looked up): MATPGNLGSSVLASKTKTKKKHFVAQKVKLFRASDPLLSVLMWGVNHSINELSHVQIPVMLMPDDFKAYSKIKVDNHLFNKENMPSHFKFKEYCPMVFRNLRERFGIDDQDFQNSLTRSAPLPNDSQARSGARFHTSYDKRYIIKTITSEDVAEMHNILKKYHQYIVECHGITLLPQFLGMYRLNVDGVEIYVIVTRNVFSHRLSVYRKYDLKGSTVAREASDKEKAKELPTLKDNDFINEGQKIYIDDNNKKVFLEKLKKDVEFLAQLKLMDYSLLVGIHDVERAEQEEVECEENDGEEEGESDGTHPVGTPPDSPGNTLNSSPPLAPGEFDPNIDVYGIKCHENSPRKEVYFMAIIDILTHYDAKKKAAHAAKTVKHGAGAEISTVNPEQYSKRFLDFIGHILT
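ADP-Glo luminescence end-point read after a 60 min room-temperature kinase reaction of PI5P4Kalpha plus substrate, initiated with ATP at 5 microM final. Buffer: 0.038 M HEPES pH 7.4, EGTA, 0.1% CHAPS, 5% DMSO.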
KAT2A inh – qHTS Assay for Inhibitors of GCN5L2; Potency, µM (series often up to 58.9 µM), for inactives: at the highest dose activity change, negative = inhibition, hits mostly inhibitors; GCN5L2 HAT assay, ThioGlo1 CoA-SH fluorescence; actives 0.21% (n = 390,000); Histone acetyltransferase KAT2A (Homo sapiens), Q92830; note: potency is the fitted concentration of half-maximal effect; % is set by controls: 0 for no effect and ±100 for the full control effect
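Titration-based screen in which CoA formation is detected via maleimide probe ThioGlo1 (50uM) turning fluorescent on thiol reaction; substrates H3(1-25) 75uM and acetyl-CoA 70uM, GCN5L2 20nM, 20 min incubation at room temperature.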
VDR inh – Inhibitors of the vitamin D receptor (VDR): qHTS. VDR-SRC2-3 peptide fluorescence polarization, 2 h. Potency, µM, for the others: max response, negative = inhibition, hits mostly inhibitors. actives 0.93% (n = 400,000). AID 504847, 2011; note: potency is the fitted concentration of half-maximal effect; % is set by controls: 0 for no effect and ±100 for the full control effect
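VDR–SRC2-3 interaction, FP format. Cmpds 23 nl via pintool, brief spin, 2 h ambient incubation.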
Rango dissoc inh – qHTS Assay for Inhibitors of RanGTP induced Rango (Ran-regulated importin-beta cargo) - Importin beta complex dissociation | Biochemical FRET Rango-importin beta, RanGTP-induced dissociation | Potency, µM (highest dose often 46.1 µM), for the others: top-dose activity change, negative = inhibition | actives 0.071% (n = 340,000); calls by dose curve; note: potency is the fitted concentration of half-maximal effect; % of control where 0% means no effect; nearly all actives have a fitted effect of over 45% in size
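FRET read at 45 min, room temperature: inhibitors block the CFP/YFP signal rise when RanGTP (0.6 uM Ran, 2 mM GTP, 0.2 uM RCC1) frees Rango (0.1 uM) from importin beta (0.25 uM). Pre-read after 5 min compound exposure flags interference.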
* marks the source's active call; other numbers are inactive results; ? = inconclusive; . = no result shown. Unless noted, calls come from the whole dose curve; as a rule, active = well fitted curve in the direction sought with a large enough effect; inconclusive = small, poorly fitted or top-dose-only effect, or another doubt; inactive = no such curve, though single readings can be large; an effect the other way counts as inactive or inconclusive.

SMILES	PLK1 PBD inh	Rango complex inh	PI5P4K alpha inh	KAT2A inh	VDR inh	Rango dissoc inh
O=C(NC(=S)Nc1ccc(CN2CCCCC2)cc1)c1cccc(OCc2ccccc2)c1	-9%	-5%	2	-19%	-24%	?
O=C(/C=C/c1cccs1)NC1CCCC1	-17%	0%	2	-2%	1%	8%
CCOc1ccc(Nc2ccc(N)c(S(=O)(=O)O)c2)cc1	?	3%	-60*	.	-12%	-25%
O=C(/C=C/c1ccc[nH]1)c1ccccc1	30µM*	?	-22	-5%	79µM*	?
COc1ccc(C(=S)N2CCOCC2)cc1OC(=O)c1cc(OC)c(OC)c(OC)c1	27µM*	0%	-8	-13%	?	3%
CCCS(=O)(=O)c1nnnn1-c1cccc(OC)c1	13µM*	5%	.	-21%	?	7%
Cc1cccc(OCc2nc3ccccc3c(=O)n2N)c1	24µM*	-1%	-17	-4%	8%	-7%
O=C(CNC(=O)c1[nH]cnc1C(=O)NC(c1ccccc1)c1ccccc1)OCc1ccccc1	24µM*	0%	-2	-11%	-17%	-13%
COc1ccc(-c2cc3ccc(O)c(CN4CCCCC4C)c3oc2=O)cc1OC (stereo not drawn)	.	.	.	-12%	7%	.
CCOC(=O)c1ccc(NC(=O)CCC(=O)NCc2ccco2)cc1	-4%	0%	-8	-2%	-4%	-6%
CC1=C(C#N)C(=O)NC(=O)/C1=C\c1ccc(-c2ccc(C)cc2[N+](=O)[O-])o1	8.4µM*	4%	-75*	?	?	-17%
COc1ccccc1OCC(=O)N(Cc1ccc(N(C)C)cc1)CC1CCCO1 (stereo not drawn)	.	.	.	-4%	9%	.
Cc1ccc2c(c1)C(=C(C#N)C#N)C(=O)N2CCN1CCOCC1	12µM*	?	-2	30%	79µM*	-2%
O=C(COC(=O)COc1ccc(Cl)cc1)NCc1ccc2c(c1)OCO2	1%	0%	2	-3%	-11%	-1%
Cc1ccc(-c2cc(C(=O)N3CCN(c4ncccn4)CC3)c3cc(Br)ccc3n2)o1	6.7µM*	?	-73*	1%	16%	-10%
Cc1cccc(-n2ccnc2SCC(=O)Nc2cc(C)on2)c1	27µM*	-1%	4	-1%	-1%	-3%
CSc1ccccc1C(=O)Nc1ccccc1C(=O)NC(C)C	30µM*	-6%	-20	19%	79µM*	20%
CCOCCCNC(=O)C(c1ccc(C)cc1)N(Cc1ccc2c(c1)OCO2)C(=O)c1ccc(NC(C)=O)cc1 (stereo not drawn)	.	.	.	-3%	-5%	.
COc1cccc(C(=O)Nc2c(C(=O)N3CCN(c4ccc(F)cc4)CC3)oc3ccccc23)c1	.	.	.	-2%	1%	.
